# Assay results as given in PubChem BioAssay (EPA / NIEHS).
# Calls of active or inactive are those of the source. How the source made its calls: active means hit-call score of the fitted dose curve at least 0.9, where 1 is the maximum; inconclusive means response in the unintended direction; inactive means score below 0.9.
# System: DIO2 (gene 1734)
# Experiment: CCTE_GLTED_hDIO2: CCTE's human Deiodinase 2 (DIO2) Inhibition Assay, Great Lakes Toxicology and Ecology Division (GLTED) Lab (AID 2284050)
# Experimental: CCTE_GLTED_hDIO2 is a cell-free, single-readout assay designed to test the inhibitory activity of chemicals toward human iodothyronine Deiodinase type 2 (DIO2) enzyme. Enzyme is incubated in presence of test chemical for 3 hours during which uninhibited enzyme liberates free iodide from substrate. Free iodide is measured in a second step using the Sandell-Kolthoff method.CCTE_GLTED_hDIO2 is the assay component measured from the CCTE_GLTED_hDIO2 assay. It is designed to make measurements of enzyme activity, a form of enzyme reporter, as detected with absorbance signals by spectrophotometry.Data from the assay component CCTE_GLTED_hDIO2 was analyzed into 1 assay endpoint. This assay endpoint, CCTE_GLTED_hDIO2, was analyzed in the positive analysis fitting direction relative to DMSO as the negative control and baseline of activity. Using a type of enzyme reporter, loss-of-signal activity can be used to understand changes in the enzymatic activity as they relate to the gene DIO2. Furthermore, this assay endpoint can be referred to as a primary readout, because the performed assay has only produced 1 assay endpoint. To generalize the intended target to other relatable targets, this assay endpoint is annotated to the 'deiodinase' intended target family, where the subfamily is 'deiodinase Type 2'.
# Human deiodinase type 2 (hDIO2) assay, developed at Great Lakes Toxicology and Ecology Division (GLTED) within the EPA's Center for Computational Toxicology and Exposure (CCTE), is designed to test the chemicals' ability to inhibit DIO2. Assay is based on iodide release measured by the Sandell-Kolthoff method and is run in 96-well plate format with assay plates run in triplicate (n=3). The method used for the deiodinase assay was largely based on Renko et al. (2012, 2015). These works describe the utilization of the SK reaction to measure deiodinase-liberated iodide in a 96-well-plate format. The SK reaction is based on the reduction of the yellow-colored cerium IV to the non-colored cerium III by arsenic, with the rate of this reaction increased in the presence of iodide in a concentration-dependent manner (Sandell and Kolthoff, 1937). Iodinated test chemicals can interfere as competitive inhibitors, or if the stock chemical has contaminating free-iodide present. Other chemicals, e.g.: nitrite, iron, and thiocyanate can interfere with the Sandell-Kolthoff reaction (see Sandell and Kolthoff, 1937).
row,SMILES,AC50
1,CCCCCCCCCCCCc1ccccc1S(=O)(=O)O,72.2 µM (active)
2,ClC1=C(Cl)C(Cl)(Cl)C(Cl)=C1Cl,23.9 µM (active)
3,CCCCCCCCCCCCCC[N+](C)(C)C,24.7 µM (active)
4,CC(C)(C)c1ccc(O)c(C(C)(C)C)c1,159 µM (active)
5,CN1CCN(c2ccccc2/C=C2\SCCN(c3ccc(Cl)c(Cl)c3)C2=O)CC1,104 µM (active)
6,CCC(=C(c1ccc(O)cc1)c1ccc(OCCN(C)C)cc1)c1ccccc1,35.2 µM (active)
7,Cc1oc(-c2ccccc2)nc1CCOc1ccc(C[C@H](Nc2ccccc2C(=O)c2ccccc2)C(=O)O)cc1,46.1 µM (active)
8,CC1=C(/C=C/C(C)=C/C=C/C(C)=C/C(=O)O)C(C)(C)CCC1,60.4 µM (active)
9,CC(=O)NC1(c2cccc(F)c2)CCN(CC[C@@]2(c3ccc(Cl)c(Cl)c3)CN(c3ccccc3)C(=O)CO2)CC1,82.6 µM (active)
10,NC(=O)N(O)[C@@H]1C=C[C@H](Oc2cccc(Oc3ccc(F)cc3)c2)C1,36.5 µM (active)
11,c1ccc2cc3c(ccc4ccccc43)cc2c1,70 µM (active)
12,CCCCCCCCCCCCN1CCCC1=O,138 µM (active)
